The record followed here is the supplement of paper PMC11006884.

Of roughly 6,500 targets only a part is listed; those with a hit were picked by preference. About 2% of all pairs of compound and target were hits.

Chain of UniProt P15924 (P15924 whole entry, looked up): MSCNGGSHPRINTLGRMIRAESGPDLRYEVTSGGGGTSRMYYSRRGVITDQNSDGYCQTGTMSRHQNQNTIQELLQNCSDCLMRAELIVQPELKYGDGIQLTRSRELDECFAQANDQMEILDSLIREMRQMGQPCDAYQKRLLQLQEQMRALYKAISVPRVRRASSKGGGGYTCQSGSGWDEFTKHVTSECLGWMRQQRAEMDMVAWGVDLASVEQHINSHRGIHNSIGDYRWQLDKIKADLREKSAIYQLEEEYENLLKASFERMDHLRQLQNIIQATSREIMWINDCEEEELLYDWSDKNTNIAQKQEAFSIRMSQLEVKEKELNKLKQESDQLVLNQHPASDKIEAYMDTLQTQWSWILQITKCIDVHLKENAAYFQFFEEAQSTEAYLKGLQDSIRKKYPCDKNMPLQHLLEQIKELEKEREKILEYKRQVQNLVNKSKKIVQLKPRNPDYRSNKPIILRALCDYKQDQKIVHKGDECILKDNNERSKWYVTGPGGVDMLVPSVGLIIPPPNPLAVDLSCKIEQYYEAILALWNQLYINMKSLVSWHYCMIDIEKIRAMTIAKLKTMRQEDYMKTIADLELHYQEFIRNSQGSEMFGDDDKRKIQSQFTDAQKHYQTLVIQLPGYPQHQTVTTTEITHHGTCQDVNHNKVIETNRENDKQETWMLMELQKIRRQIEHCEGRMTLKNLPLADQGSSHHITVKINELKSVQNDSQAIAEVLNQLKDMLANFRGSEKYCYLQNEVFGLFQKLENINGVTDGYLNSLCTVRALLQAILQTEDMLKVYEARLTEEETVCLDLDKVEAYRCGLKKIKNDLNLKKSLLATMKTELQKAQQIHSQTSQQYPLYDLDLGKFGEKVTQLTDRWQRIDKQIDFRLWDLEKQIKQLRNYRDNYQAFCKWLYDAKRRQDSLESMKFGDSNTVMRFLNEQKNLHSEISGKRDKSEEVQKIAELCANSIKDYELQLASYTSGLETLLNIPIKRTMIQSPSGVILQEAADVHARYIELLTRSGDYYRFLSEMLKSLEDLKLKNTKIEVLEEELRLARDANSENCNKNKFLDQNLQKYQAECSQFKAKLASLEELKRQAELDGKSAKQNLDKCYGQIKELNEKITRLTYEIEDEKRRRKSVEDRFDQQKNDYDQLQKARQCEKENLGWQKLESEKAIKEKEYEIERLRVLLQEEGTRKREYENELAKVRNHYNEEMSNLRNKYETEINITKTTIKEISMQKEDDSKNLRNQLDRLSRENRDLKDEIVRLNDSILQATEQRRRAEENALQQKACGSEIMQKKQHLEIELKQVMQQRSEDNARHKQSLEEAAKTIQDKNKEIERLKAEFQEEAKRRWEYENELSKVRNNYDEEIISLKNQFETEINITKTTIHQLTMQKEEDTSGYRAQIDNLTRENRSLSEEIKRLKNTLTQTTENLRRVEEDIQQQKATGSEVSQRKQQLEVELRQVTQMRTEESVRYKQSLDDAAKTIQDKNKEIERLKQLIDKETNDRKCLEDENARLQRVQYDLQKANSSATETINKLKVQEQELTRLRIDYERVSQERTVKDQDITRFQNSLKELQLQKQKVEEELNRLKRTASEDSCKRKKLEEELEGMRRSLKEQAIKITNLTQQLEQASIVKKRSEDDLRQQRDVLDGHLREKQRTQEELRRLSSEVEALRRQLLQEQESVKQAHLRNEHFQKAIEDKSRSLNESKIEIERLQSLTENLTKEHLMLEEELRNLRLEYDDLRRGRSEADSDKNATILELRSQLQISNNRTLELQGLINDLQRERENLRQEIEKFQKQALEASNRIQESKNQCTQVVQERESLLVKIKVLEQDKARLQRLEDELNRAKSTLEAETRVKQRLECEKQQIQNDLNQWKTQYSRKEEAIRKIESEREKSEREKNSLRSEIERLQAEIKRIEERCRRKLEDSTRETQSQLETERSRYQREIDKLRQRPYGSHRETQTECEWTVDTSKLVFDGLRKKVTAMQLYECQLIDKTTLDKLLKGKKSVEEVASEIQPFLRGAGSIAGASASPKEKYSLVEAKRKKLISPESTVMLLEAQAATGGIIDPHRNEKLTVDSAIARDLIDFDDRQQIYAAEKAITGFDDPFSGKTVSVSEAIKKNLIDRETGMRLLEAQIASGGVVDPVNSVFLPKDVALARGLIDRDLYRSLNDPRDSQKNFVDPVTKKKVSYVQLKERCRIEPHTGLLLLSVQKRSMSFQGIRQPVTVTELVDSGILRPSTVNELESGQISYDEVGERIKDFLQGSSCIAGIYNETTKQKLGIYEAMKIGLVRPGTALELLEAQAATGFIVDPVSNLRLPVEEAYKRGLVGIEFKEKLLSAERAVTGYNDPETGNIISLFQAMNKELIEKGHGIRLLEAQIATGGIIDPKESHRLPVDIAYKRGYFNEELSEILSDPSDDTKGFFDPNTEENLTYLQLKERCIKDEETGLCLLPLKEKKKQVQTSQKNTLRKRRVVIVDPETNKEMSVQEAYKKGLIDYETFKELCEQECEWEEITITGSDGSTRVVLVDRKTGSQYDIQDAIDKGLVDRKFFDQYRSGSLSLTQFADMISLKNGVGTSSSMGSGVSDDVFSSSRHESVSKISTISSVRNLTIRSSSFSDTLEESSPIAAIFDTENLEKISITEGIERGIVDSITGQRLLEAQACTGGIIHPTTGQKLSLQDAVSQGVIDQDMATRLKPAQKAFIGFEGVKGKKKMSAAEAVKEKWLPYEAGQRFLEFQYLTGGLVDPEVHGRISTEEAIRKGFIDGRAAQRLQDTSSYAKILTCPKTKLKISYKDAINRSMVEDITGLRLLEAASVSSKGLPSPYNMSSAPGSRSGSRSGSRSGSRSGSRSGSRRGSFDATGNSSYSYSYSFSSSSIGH
Chain of UniProt P38432 (P38432 whole entry, looked up): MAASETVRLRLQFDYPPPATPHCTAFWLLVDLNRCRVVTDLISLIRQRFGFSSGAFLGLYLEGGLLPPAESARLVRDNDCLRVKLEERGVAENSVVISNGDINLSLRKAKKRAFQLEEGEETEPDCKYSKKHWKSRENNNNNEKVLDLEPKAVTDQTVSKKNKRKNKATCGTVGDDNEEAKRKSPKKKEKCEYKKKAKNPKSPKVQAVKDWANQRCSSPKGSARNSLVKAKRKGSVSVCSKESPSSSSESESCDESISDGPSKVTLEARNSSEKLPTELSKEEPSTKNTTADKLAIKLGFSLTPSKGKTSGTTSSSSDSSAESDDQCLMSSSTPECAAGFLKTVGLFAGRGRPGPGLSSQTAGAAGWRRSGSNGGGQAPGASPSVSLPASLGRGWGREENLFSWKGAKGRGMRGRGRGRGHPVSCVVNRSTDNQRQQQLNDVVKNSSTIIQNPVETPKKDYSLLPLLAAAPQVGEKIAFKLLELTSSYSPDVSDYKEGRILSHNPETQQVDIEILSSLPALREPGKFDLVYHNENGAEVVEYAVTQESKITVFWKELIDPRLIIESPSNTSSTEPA
Chain of UniProt O95819 (O95819 whole entry, looked up): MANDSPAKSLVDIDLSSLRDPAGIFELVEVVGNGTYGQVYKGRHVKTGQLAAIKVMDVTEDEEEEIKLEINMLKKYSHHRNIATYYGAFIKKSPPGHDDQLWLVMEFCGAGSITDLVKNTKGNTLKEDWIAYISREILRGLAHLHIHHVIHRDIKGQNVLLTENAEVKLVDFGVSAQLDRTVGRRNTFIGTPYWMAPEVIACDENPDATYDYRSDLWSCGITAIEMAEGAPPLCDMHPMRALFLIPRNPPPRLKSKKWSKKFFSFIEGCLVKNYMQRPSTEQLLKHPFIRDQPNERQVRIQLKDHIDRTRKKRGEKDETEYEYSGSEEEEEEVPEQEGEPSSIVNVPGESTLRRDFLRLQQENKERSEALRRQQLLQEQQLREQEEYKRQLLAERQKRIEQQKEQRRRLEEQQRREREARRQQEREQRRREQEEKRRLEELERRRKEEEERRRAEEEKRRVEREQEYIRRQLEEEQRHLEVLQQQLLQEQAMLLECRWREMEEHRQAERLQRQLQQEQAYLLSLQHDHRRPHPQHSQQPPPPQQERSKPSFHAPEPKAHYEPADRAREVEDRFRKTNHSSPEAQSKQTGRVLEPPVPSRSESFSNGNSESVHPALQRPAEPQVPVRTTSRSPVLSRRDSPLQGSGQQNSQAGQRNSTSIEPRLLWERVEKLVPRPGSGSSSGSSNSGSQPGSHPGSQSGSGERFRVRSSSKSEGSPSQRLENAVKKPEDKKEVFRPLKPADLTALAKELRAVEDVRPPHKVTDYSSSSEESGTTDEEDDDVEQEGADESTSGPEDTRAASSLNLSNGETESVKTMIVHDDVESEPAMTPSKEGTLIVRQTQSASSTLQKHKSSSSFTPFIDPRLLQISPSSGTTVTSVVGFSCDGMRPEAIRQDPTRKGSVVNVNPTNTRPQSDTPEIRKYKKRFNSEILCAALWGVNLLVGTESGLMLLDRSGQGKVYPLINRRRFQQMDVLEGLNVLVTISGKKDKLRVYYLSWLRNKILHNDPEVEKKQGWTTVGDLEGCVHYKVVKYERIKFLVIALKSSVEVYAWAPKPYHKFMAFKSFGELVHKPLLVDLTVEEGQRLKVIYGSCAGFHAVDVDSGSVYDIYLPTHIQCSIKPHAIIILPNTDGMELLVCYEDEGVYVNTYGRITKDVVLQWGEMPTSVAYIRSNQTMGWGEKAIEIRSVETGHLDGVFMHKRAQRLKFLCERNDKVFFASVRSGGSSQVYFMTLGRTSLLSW
Chain of UniProt P09651 (P09651 whole entry, looked up): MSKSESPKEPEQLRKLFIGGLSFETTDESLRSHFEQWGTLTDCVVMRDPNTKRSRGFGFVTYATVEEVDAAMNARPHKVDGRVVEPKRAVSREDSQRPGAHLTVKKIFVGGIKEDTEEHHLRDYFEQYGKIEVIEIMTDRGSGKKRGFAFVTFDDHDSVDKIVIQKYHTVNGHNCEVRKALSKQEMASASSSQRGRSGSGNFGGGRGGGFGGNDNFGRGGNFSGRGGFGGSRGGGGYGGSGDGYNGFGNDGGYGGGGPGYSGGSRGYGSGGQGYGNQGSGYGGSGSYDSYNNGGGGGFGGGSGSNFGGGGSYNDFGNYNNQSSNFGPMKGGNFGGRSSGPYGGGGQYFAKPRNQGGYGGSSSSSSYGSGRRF

Compound in this assay: COC(=O)C#Cc1ccccc1 [methyl 3-phenylpropiolate]
As to the kind of experiment: log2 ratio of iodoacetamide-alkyne labeling of the cysteine site, DMSO over compound (competition); higher = stronger covalent engagement of the cysteine by the compound, active = 1 or more. The following applies: 500 µM; treatment time 1 h; system: HEK293T cell lysate. The essentials:
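For each cysteine, the log2 competition ratio is mean control-channel reporter intensity over mean compound-channel reporter intensity. HEK293T lysate (2 mg/mL) was exposed to vehicle or electrophile (500 µM, 1 h, ambient temperature), labelled with iodoacetamide alkyne (1 h), clicked to sCIP-TMT reagents, digested overnight with trypsin at 37 °C, streptavidin-enriched and analysed by Orbitrap Eclipse LC-MS/MS with FAIMS and FragPipe. Cysteines quantified in only one of three replicates, each with duplicate channels, were excluded.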
As for PCNA C62 (UniProt P12004), the “log2 ratio of iodoacetamide-alkyne labeling” value (“log2 ratio” below) is 0.0598 (inactive).

LMNA C570 (UniProt P02545): the “log2 ratio” value is 0.553 (inactive).

As for RPL4 C208 (UniProt P36578), the “log2 ratio” value was 0.273 (inactive).

Consider PEX5 C11 (UniProt P50542), for which the “log2 ratio” value is 0.204 (inactive).

Consider UniProt O95071_C739, for which the “log2 ratio” value is 0.0375 (inactive).

On to RPL27A C144 (UniProt P46776), for which the “log2 ratio” value is 0.155 (inactive).

Take UniProt O96017_C385: the “log2 ratio” value is 0.227 (inactive).

On to MAP4K4 C202 (UniProt O95819), for which the “log2 ratio” value is 0.624 (inactive).

Consider RANBP2 C1296 (UniProt P49792), for which the “log2 ratio” value is 0.543 (inactive).

Turning to GALK1 C170 (UniProt P51570), the “log2 ratio” value was 0.0992 (inactive).

For the target EEF2 C557 (UniProt P13639), the “log2 ratio” value was -0.298 (inactive).

Turning to EIF2S3 C105 (UniProt P41091), the “log2 ratio” value is 0.341 (inactive).

In the case of HNRNPA1 C175 (UniProt P09651), the “log2 ratio” value is -0.128 (inactive).

For UniProt P14618_C49, the “log2 ratio” value was -0.193 (inactive).

Consider PFN1 C17 (UniProt P07737), for which the “log2 ratio” value was -0.417 (inactive).

Regarding HNRNPF C290 (UniProt P52597), the “log2 ratio” value was 0.0362 (inactive).

Consider CCT4 C337 (UniProt P50991), for which the “log2 ratio” value was 0.0635 (inactive).

As to FDFT1 C6 (UniProt P37268), the “log2 ratio” value is 0.233 (inactive).

Turning to IARS C433 (UniProt P41252), the “log2 ratio” value was -0.0103 (inactive).

Take TCP1 C218 (UniProt P17987): the “log2 ratio” value was 0.0267 (inactive).

Turning to IGF2R C2232 (UniProt P11717), the “log2 ratio” value is 1.08 (active).

As for LRPPRC C863 (UniProt P42704), the “log2 ratio” value is -0.00586 (inactive).

On to RPL10 C195 (UniProt P27635), for which the “log2 ratio” value was 0.694 (inactive).

As to COIL C126 (UniProt P38432), the “log2 ratio” value was 0.729 (inactive).

With MTHFD1 C143 (UniProt P11586), the “log2 ratio” value was -0.0254 (inactive).

In the case of RPL4 C96 (UniProt P36578), the “log2 ratio” value is 1.24 (active).

In the case of MAP1B C1814 (UniProt P46821), the “log2 ratio” value was 0.438 (inactive).

For the target PFKL C170 (UniProt P17858), the “log2 ratio” value is 0.343 (inactive).

As for NT5C2 C181 (UniProt P49902), the “log2 ratio” value was 0.0722 (inactive).

As to NDUFA8 C110 (UniProt P51970), the “log2 ratio” value is 1.12 (active).

For the target MKI67 C2206 (UniProt P46013), the “log2 ratio” value is 0.603 (inactive).

Consider GART C466 (UniProt P22102), for which the “log2 ratio” value was 0.199 (inactive).

Regarding HSPA4 C417 (UniProt P34932), the “log2 ratio” value is 0.208 (inactive).

MDH2 C128 (UniProt P40926): the “log2 ratio” value was -0.335 (inactive).

Regarding PML C338 (UniProt P29590), the “log2 ratio” value is 0.413 (inactive).

As for DSP C174 (UniProt P15924), the “log2 ratio” value is 1.06 (active).

Consider FH C333 (UniProt P07954), for which the “log2 ratio” value was 0.338 (inactive).
